Assay [1] can be described thus: ATG_GRE_CIS: Attagene CIS-FACTORIAL HepG2 Assay for human Glucocorticoid Response Elements (GRE) (AID 2282947). The following applies: HepG2 GRE cis-reporter, Attagene multiplex mRNA; actives raise or lower the signal. The gist of the method:
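Reporter transcripts read by RT-PCR with capillary electrophoresis fluorescence after a 24 h chemical exposure of HepG2 cells transiently transfected with multiple cis-element reporter units. Gain or loss fitted against DMSO.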

Assay [2] can be described thus: ATG_ISRE_CIS: Attagene CIS-FACTORIAL HepG2 Assay for human Interferon Regulatory Factor 1 (IRF1) binding to an Interferon-Stimulated Response Element (ISRE) (AID 2282948). The following applies: HepG2 ISRE cis-reporter (Attagene), mRNA transcription readout; actives raise or lower the signal. The gist of the method:
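Read-out: fluorescent RT-PCR products resolved by capillary electrophoresis, reporting endogenous transcription factor activity via ISRE-driven reporter mRNA in transfected HepG2 cells dosed for 24 h; gain or loss fitted relative to DMSO.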

Assay [3] can be described thus: ATG_M_32_CIS: Attagene CIS-FACTORIAL HepG2 Assay for M32 Transcription Factor (Internal Marker) (AID 2282949).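 Further: background control marker of the multiplexed CIS panel rather than a real target.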 Particulars: HepG2 Attagene cis-factorial M32 reporter, mRNA; actives raise or lower the signal. The gist of the method: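 HepG2 transfectants (cis-regulated reporter transcription units) dosed 24 h. Reporter mRNA by RT-PCR plus CE, analysed as gain or loss relative to DMSO.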

Assay [4] is described as follows: ATG_M_06_CIS: Attagene CIS-FACTORIAL HepG2 Assay for M06 Transcription Factor (Internal Marker) (AID 2282950). Particulars: HepG2 Attagene CIS-FACTORIAL M06 internal marker reporter; actives raise or lower the signal. In a few lines:
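Fluorescence-labelled RT-PCR products from cis-promoter reporter units, cut with HpaI and resolved by capillary electrophoresis, give the signal. Cells are human HepG2, dosed for 24 h. Serves as background control, fitted relative to DMSO.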

In assay [5] the target is Hypoxia-inducible factor 1-alpha (Homo sapiens) (UniProt Q16665). Nature of the assay: ATG_HIF1a_CIS: Attagene CIS-FACTORIAL HepG2 Assay for human Hypoxia Inducible Factor 1 (HIF1A) (AID 2282951). Particulars: HepG2 Attagene cis-factorial HIF1a reporter transcription; actives raise or lower the signal. The gist of the method: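 HepG2, transient cis-reporter library, 24 h dosing. RNA → RT (oligo dT) → PCR → 6-FAM primer extension → HpaI → CE. Bidirectional curve fit vs DMSO.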

The target of assay [6] is Hepatocyte nuclear factor 6 (Homo sapiens) (UniProt Q9UBC0). Kind of assay: ATG_HNF6_CIS: Attagene CIS-FACTORIAL HepG2 Assay for human Hepatocyte Nuclear Factor 6 (HNF6) (AID 2282952). The following applies: HepG2 Attagene cis-factorial HNF6 reporter transcription; actives raise or lower the signal. The gist of the method:
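Endogenous transcription factor activity in human HepG2 liver cells was captured through cis-regulated reporter constructs. After 24 h treatment, reporter mRNA was measured by RT-PCR with capillary electrophoresis, and activity was fitted in both directions relative to DMSO.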

For assay [7], the target named is Heat shock factor protein 1 (Homo sapiens) (UniProt Q00613). Kind of assay: ATG_HSE_CIS: Attagene CIS-FACTORIAL HepG2 Assay for human Heat Shock Transcription Factor 1 (HSE) (AID 2282953). Particulars: HepG2 HSE cis-reporter, Attagene RNA transcription; actives raise or lower the signal. In a few lines:
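After a 24 h incubation with test chemical, transfected HepG2 cells were harvested for RNA; reporter transcripts were measured by RT-PCR and capillary electrophoresis. Values reflect gain or loss of signal relative to DMSO.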

Assay [8] can be described thus: ATG_MRE_CIS: Attagene CIS-FACTORIAL HepG2 Assay for human Metal Responsive Element (MRE) (AID 2282954). Particulars: HepG2 MRE cis-reporter transcription, Attagene multiplex; actives raise or lower the signal. In a few lines:
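Endogenous MRE-dependent transcription read as reporter mRNA in transiently transfected human HepG2 cells at 24 h. RNA reverse-transcribed, PCR-amplified, labelled and resolved by capillary electrophoresis; gain or loss relative to DMSO.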

Assay [9] can be described thus: ATG_PBREM_CIS: Attagene CIS-FACTORIAL HepG2 Assay for human Phenobarbital-responsive Enhancer Module (PBREM) (AID 2282955). The following applies: HepG2 PBREM cis-reporter, Attagene multiplexed transcription; actives raise or lower the signal. In a few lines:
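HepG2, transient MRTU transfection, 24 h dosing; RNA → oligo(dT) RT → PCR → 6-FAM extension → HpaI → CE. Bidirectional fit vs DMSO.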

Assay [10] deals with Paired box protein Pax-6 (Homo sapiens) (UniProt P26367). Nature of the assay: ATG_Pax6_CIS: Attagene CIS-FACTORIAL HepG2 Assay for human Paired Box 6 (PAX6) (AID 2282956). The following applies: HepG2 CIS-FACTORIAL PAX6 reporter transcription, RNA readout; actives raise or lower the signal. The gist of the method: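 Readout: reporter transcript fluorescence after RT-PCR and capillary electrophoresis. Cells: HepG2, transiently transfected with cis-regulated MRTUs. Exposure 24 h. Gain or loss of signal fitted bidirectionally relative to DMSO.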

Assay [11] is described as follows: ATG_PXRE_CIS: Attagene CIS-FACTORIAL HepG2 Assay for human Pregnane X Receptor Element (PXRE) (AID 2282957). Particulars: HepG2 Attagene CIS-FACTORIAL PXRE reporter, mRNA; actives raise or lower the signal. The gist of the method:
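Endogenous transcription factor activity in HepG2 was gauged through induction of reporter mRNA driven by a cis-regulating promoter element, sampled 24 h post-treatment. Activity was fitted in both directions against DMSO negative control.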

Assay [12] can be described thus: ATG_RORE_CIS: Attagene CIS-FACTORIAL HepG2 Assay for human RAR-related Orphan Receptor Element (RORE) (AID 2282959). The following applies: HepG2 Attagene cis-factorial RORE reporter, mRNA; actives raise or lower the signal. In a few lines: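 Multiplexed reporter assay measuring mRNA induction from a cis promoter element in transiently transfected HepG2 cells after 24 h treatment. Detection via RT-PCR and capillary electrophoresis fluorescence; DMSO serves as baseline.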

A short description of assay [13]: ATG_Sox_CIS: Attagene CIS-FACTORIAL HepG2 Assay for human SRY-box transcription factor (SOX) (AID 2282960). Particulars: HepG2 Attagene cis-factorial SOX reporter, mRNA; actives raise or lower the signal. The gist of the method: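 Cells were transfected with reporter constructs under cis-regulatory promoters, then exposed to chemicals for 24 h. Reporter transcripts were quantified by fluorescence after RT-PCR and capillary electrophoresis; activity was fitted in both directions against DMSO.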

For assay [14], the target named is Transcription factor Sp1 (Homo sapiens) (UniProt P08047). Nature of the assay: ATG_Sp1_CIS: Attagene CIS-FACTORIAL HepG2 Assay for human Specificity Protein 1 (Sp1) (AID 2282961). Particulars: HepG2 Sp1 cis-reporter transcription, actives raise or lower the signal. The gist of the method: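 Measures mRNA induction of an Sp1-linked reporter in HepG2 cells 24 h post-dosing. Multiplexed reporters read by RT-PCR and capillary electrophoresis; DMSO serves as negative control and baseline.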

The nature of assay [15]: ATG_SREBP_CIS: Attagene CIS-FACTORIAL HepG2 Assay for human Sterol Regulatory Element Binding (SREBP) (AID 2282962). Particulars: HepG2 Attagene cis-factorial SREBP reporter, mRNA; actives raise or lower the signal. In a few lines: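 Readout: fluorescent reporter-transcript peaks resolved by capillary electrophoresis after RT-PCR. Cells were human HepG2 carrying transfected cis-promoter reporter constructs, dosed for 24 h. Gain or loss of signal was fitted against DMSO controls.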

Assay [16] deals with Signal transducer and activator of transcription 3 (Homo sapiens) (UniProt P40763). Nature of the assay: ATG_STAT3_CIS: Attagene CIS-FACTORIAL HepG2 Assay for human Signal Transducer and Activator of Transcription 3 (STAT3) (AID 2282963). The following applies: HepG2, Attagene cis-factorial STAT3 reporter transcription; actives raise or lower the signal. In a few lines:
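Readout is reporter transcript quantified by RT-PCR and capillary electrophoresis, with 6-FAM primer extension and HpaI digestion. Total RNA is taken 24 h after dosing transiently transfected HepG2 carrying cis-regulated reporter units. Bidirectional fit against DMSO.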

Assay [17] is described as follows: ATG_TA_CIS: Attagene CIS-FACTORIAL HepG2 Assay for human TA Basal Promoter (AID 2282964). Particulars: HepG2 Attagene CIS-factorial TA basal promoter reporter; actives raise or lower the signal. The gist of the method:
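Multiplexed mRNA reporter assay, HepG2, 24 h. Reporter cDNA amplified, 6-FAM primer-extended, HpaI-cut, CE-sized; DMSO = negative control and baseline.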

Assay [18] is described as follows: ATG_TCF_b_cat_CIS: Attagene CIS-FACTORIAL HepG2 Assay for human T-Cell-Factor with beta-catenin (TCF/b-cat) (AID 2282965). The following applies: HepG2 TCF/beta-catenin cis-reporter transcription, actives raise or lower the signal. The gist of the method: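 Endogenous transcription factor activity is captured through cis-promoter reporter constructs transiently introduced into human HepG2 liver cells. Induced reporter mRNA is measured after 24 h and fitted bidirectionally relative to DMSO.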

The nature of assay [19]: ATG_PPRE_CIS: Attagene CIS-FACTORIAL HepG2 Assay for human Peroxisome Proliferator-activated Response Element (PPRE) (AID 2282958). Particulars: HepG2 PPRE cis-element reporter, Attagene transcription factor profiling; actives raise or lower the signal. In a few lines: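 Transcript-level reporter induction in transfected HepG2 cells after 24 h chemical exposure, quantified by fluorescence from RT-PCR products separated by capillary electrophoresis.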

The structures appear in SMILES notation. Calls of active or inactive are those of the source. How the source made its calls: active means hit-call score of the fitted dose curve at least 0.9, where 1 is the maximum; inactive means score below 0.9.

Sequence of Transcription factor Sp1 (Homo sapiens) (P08047 whole entry, looked up): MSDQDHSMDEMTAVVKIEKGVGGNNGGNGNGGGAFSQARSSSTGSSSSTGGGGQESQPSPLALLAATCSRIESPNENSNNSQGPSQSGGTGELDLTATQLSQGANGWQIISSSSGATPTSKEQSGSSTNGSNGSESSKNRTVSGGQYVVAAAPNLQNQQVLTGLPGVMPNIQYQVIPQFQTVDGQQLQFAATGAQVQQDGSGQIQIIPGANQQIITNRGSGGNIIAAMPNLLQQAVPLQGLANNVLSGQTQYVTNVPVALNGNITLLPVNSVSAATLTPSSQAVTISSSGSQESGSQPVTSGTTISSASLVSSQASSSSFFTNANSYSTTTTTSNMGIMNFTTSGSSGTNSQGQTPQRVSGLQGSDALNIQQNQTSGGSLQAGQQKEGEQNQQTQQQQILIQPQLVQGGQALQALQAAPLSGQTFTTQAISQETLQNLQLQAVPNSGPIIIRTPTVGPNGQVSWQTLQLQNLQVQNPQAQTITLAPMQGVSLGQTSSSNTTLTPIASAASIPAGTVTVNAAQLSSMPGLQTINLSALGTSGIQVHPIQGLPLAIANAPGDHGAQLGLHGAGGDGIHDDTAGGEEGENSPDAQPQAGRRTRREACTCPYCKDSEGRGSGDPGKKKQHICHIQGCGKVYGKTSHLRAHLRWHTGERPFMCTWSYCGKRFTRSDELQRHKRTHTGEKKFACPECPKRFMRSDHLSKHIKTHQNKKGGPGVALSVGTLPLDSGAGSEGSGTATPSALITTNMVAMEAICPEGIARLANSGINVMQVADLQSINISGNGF
Sequence of Hepatocyte nuclear factor 6 (Homo sapiens) (Q9UBC0 whole entry, looked up): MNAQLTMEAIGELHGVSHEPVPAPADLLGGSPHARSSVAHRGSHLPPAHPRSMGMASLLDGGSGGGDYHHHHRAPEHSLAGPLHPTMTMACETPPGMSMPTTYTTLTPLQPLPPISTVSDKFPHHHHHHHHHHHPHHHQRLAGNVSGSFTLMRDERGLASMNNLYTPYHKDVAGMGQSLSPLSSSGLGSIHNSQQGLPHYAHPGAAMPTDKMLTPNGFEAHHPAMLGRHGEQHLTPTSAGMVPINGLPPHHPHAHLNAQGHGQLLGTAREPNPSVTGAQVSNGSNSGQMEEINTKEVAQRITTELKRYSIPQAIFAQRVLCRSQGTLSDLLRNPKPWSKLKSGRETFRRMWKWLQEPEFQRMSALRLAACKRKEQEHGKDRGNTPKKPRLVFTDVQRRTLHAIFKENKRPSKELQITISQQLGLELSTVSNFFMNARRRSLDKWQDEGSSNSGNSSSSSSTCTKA
Sequence of Signal transducer and activator of transcription 3 (Homo sapiens) (P40763 whole entry, looked up): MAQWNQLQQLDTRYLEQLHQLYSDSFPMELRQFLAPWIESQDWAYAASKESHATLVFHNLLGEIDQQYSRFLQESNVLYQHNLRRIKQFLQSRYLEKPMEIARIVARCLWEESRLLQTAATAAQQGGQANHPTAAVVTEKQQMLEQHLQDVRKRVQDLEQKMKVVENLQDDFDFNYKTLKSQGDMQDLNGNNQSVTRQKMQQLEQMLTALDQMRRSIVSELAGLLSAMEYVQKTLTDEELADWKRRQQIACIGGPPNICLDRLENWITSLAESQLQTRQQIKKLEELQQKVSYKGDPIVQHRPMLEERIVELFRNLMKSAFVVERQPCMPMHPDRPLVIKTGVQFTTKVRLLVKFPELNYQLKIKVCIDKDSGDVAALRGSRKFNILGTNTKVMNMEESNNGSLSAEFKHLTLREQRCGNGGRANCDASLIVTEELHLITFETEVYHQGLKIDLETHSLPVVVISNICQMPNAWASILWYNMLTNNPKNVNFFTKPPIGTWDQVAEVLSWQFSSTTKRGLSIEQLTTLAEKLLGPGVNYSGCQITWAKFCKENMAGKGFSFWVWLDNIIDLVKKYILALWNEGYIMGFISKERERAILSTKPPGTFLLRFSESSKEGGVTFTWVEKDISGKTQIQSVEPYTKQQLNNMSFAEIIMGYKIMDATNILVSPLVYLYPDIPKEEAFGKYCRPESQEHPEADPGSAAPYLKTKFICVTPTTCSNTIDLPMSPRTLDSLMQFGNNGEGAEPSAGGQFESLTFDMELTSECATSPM
Sequence of Paired box protein Pax-6 (Homo sapiens) (P26367 whole entry, looked up): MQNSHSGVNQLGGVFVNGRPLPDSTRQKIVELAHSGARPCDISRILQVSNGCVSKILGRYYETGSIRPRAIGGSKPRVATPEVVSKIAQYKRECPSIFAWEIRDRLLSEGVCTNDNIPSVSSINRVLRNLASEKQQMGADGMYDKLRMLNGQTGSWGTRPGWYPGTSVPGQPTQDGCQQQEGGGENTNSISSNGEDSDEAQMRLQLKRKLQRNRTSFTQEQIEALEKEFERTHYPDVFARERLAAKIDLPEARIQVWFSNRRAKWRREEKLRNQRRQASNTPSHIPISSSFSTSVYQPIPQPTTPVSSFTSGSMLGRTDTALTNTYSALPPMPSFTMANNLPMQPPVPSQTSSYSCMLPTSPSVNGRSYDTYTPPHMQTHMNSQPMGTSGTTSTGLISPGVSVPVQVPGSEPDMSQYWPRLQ
Sequence of Hypoxia-inducible factor 1-alpha (Homo sapiens) (Q16665 whole entry, looked up): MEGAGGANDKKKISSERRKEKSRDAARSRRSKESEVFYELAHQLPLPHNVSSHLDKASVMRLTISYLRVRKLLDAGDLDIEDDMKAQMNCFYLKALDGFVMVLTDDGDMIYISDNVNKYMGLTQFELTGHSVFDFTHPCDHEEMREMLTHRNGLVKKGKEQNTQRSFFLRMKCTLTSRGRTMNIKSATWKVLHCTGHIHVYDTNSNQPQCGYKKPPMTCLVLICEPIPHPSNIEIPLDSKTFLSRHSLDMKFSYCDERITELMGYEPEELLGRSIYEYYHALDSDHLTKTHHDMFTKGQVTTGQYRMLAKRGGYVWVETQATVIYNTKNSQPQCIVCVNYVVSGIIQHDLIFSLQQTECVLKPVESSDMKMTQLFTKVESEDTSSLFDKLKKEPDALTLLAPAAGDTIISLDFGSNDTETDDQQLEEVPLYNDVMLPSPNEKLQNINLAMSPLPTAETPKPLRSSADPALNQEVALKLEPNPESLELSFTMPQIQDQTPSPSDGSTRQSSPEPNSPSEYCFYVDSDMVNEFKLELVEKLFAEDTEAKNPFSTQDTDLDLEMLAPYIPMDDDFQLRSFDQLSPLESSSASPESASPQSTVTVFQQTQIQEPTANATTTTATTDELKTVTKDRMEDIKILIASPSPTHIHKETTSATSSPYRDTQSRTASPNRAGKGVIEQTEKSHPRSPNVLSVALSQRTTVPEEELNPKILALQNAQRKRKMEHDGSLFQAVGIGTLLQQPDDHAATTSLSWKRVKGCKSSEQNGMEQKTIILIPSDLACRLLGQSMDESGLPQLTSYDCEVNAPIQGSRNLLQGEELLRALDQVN
Sequence of Heat shock factor protein 1 (Homo sapiens) (Q00613 whole entry, looked up): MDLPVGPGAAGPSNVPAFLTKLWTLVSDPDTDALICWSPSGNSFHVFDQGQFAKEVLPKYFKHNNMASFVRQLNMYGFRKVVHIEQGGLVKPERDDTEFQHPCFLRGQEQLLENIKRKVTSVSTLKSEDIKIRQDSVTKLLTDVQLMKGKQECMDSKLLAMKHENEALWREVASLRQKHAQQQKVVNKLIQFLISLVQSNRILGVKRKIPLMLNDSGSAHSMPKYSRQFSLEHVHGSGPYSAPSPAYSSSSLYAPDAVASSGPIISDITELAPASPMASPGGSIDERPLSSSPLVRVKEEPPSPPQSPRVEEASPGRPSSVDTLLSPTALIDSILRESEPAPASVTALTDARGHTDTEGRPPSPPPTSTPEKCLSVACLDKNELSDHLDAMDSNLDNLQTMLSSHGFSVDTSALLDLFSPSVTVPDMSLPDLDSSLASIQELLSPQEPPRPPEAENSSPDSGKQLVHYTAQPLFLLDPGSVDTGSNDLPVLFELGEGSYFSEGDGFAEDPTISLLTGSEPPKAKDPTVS

One may read the AC50 as the concentration at which the activity in the assay is half-maximal. With `CN(C)C(=O)Nc1ccc(Oc2ccc(Cl)cc2)cc1`, the result in [1], in assay [2], in assay [3], in assay [4], in assay [5] and in [6] was inactive. For the same molecule, the result in assay [8], in assay [9], in [10], in assay [12], in assay [13] and in assay [14] was inactive. For the same molecule, the molecule was called inactive in assay [15], in assay [16], in [17] and in assay [18]. Also, the AC50 was 181 µM (active) in assay [7] and 26.7 µM (active) in assay [11].
`BrCc1cccc(Oc2ccccc2)c1`: the call in assay [1], in assay [2], in assay [3], in assay [4], in assay [5] and in [6] was inactive. Besides, the result in assay [7], in assay [8], in assay [9], in [10], in assay [19] and in assay [12] was inactive. In addition, the call in assay [13], in [14], in [15], in [16] and in assay [17] was inactive. Also, the results for the AC50 in assay [11] and in [18] were 26.3 µM (active) and 100 µM (active), respectively.
As to `C=CCN(CC=C)CC=C`, the molecule was classed as inactive in assay [1], in assay [2], in assay [3], in assay [4], in assay [5] and in assay [6]. The molecule was called inactive in assay [7], in assay [8], in [9], in assay [10], in assay [11] and in assay [19]. The result in [12], in assay [13], in assay [14], in assay [15], in [16] and in assay [18] was inactive.
Turning to `CCCC(=O)OCCc1ccccc1`, the molecule was called inactive in [1], in [2], in assay [3], in [4], in [5] and in assay [6]. Further, the result in assay [7], in [8], in assay [9], in assay [10], in [11] and in assay [19] was inactive. For the same molecule, the result in assay [12], in assay [13], in assay [14], in assay [15], in [16] and in assay [17] was inactive. In addition, the outcome in [18] was inactive.
